The structures appear in SMILES notation. Activity calls are given as the source filed them. How the source made its calls: active means hit-call score of the fitted dose curve at least 0.9, where 1 is the maximum; inactive means score below 0.9.

A word on the AC50: it is the midpoint of the concentration-response curve, whichever way the signal moves.

Read-out in experiment [1]: Human Leukocyte Antigen - DR isotype (HLADR), HLA-DRA (gene 3122)
Description: BSK_BE3C_HLADR: BioMAP Diversity Plus: BE3C Assay for Human Leukocyte Antigen - DR isotype (HLADR) Biomarker Activity (AID 2283032). Conditions: primary human bronchial epithelial cells; actives raise or lower the signal. Summed up:
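Human primary bronchial epithelial cells in the BE3C system were exposed to chemicals for 24 h, after which HLA-DR levels were quantified by ELISA. Activity was fitted bidirectionally, gain or loss of signal, against DMSO as negative control and baseline.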

Read-out in experiment [2]: Low-density lipoprotein receptor (LDLR), LDLR (gene 3949)
Description: BSK_CASM3C_LDLR: BioMAP Diversity Plus: CASM3C Assay for Low-density lipoprotein receptor (LDLR) Biomarker Activity (AID 2283045).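 Further: LDLR protein level on the cell surface quantified by ELISA.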 Particulars: primary human coronary artery smooth muscle cells; actives raise or lower the signal.

Read-out in experiment [3]: CD40, CD40 (gene 958)
Briefly: BSK_LPS_CD40: BioMAP Diversity Plus: LPS Assay for CD40 Biomarker Activity (AID 2283076). Particulars: primary human HUVEC with PBMC; actives raise or lower the signal. Summed up:
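ELISA readout of CD40 in HUVEC/PBMC co-culture (BSK_LPS system), 24 h post-dosing; bidirectional curve fit, DMSO baseline; parallel SRB total-protein staining for cytotoxicity.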

Read-out in experiment [4]: E-selectin (Homo sapiens) (UniProt P16581)
Description: BSK_LPS_Eselectin: BioMAP Diversity Plus: LPS Assay for Eselectin Biomarker Activity (AID 2283077). Conditions: primary human HUVEC with PBMC; actives raise or lower the signal. Summed up:
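ELISA readout of E-selectin, 24 h post-dose, HUVEC + PBMC co-culture (LPS system). Gain or loss of signal vs DMSO baseline, bidirectional fit.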

Read-out in experiment [5]: Interleukin-8 (IL8), CXCL8 (gene 3576)
Briefly: BSK_LPS_IL8: BioMAP Diversity Plus: LPS Assay for Interleukin-8 (IL8) Biomarker Activity (AID 2283078). Particulars: primary human HUVEC with PBMC; actives raise or lower the signal. Summed up:
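HUVEC + PBMC co-culture, LPS-activated; test chemicals dosed, IL-8 read by ELISA at 24 h. Bidirectional curve fit vs DMSO baseline (gain or loss of signal).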

A short description of experiment [6]: BSK_LPS_SRB: Viability Assessment in the BioMAP Diversity Plus: LPS Assay (AID 2283079).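 Further: total protein by sulforhodamine B absorbance as a cytotoxicity measure; measured one day after compound addition; fitted in both directions against DMSO so loss or gain of signal counts.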 Conditions: primary human HUVEC with PBMC. Summed up: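 HUVEC + PBMC co-culture, LPS-stimulated; compound 24 h. 10% TCA fix, 0.1% SRB stain, A560. Bidirectional fit vs DMSO.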
Read-out in experiment [7]: Macrophage colony-stimulating factor (MCSF), CSF1 (gene 1435)
Description: BSK_LPS_MCSF: BioMAP Diversity Plus: LPS Assay for Macrophage colony-stimulating factor (MCSF) Biomarker Activity (AID 2283083). Conditions: primary human HUVEC with PBMC; actives raise or lower the signal. The procedure, abridged: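 HUVEC + PBMC co-culture (human primary), 24 h post-dose; M-CSF by ELISA; gain/loss of signal fitted bidirectionally vs DMSO baseline.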

Read-out in experiment [8]: Tissue Factor, F3 (gene 2152)
Briefly: BSK_LPS_TissueFactor: BioMAP Diversity Plus: LPS Assay for Tissue Factor Biomarker Activity (AID 2283084). Conditions: primary human HUVEC with PBMC; actives raise or lower the signal. Summed up: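 HUVEC/PBMC co-culture, LPS-activated; CD142 ELISA read 24 h post-dose; bidirectional curve fit vs DMSO negative control.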

Read-out in experiment [9]: Tumor necrosis factor (Homo sapiens) (UniProt P01375)
Briefly: BSK_LPS_TNFa: BioMAP Diversity Plus: LPS Assay for Tumour Necrosis Factor alpha (TNFa) Biomarker Activity (AID 2283085). Particulars: primary human HUVEC with PBMC; actives raise or lower the signal. Summed up: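 Human umbilical vein endothelial cells co-cultured with PBMC were exposed to test chemical and TNFa measured by ELISA 24 h after dosing. Bidirectional curve fitting was done relative to DMSO as negative control and baseline.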

Read-out in experiment [10]: Vascular cell adhesion molecule 1 (VCAM1), VCAM1 (gene 7412)
Description: BSK_LPS_VCAM1: BioMAP Diversity Plus: LPS Assay for Vascular cell adhesion molecule 1 (VCAM1) Biomarker Activity (AID 2283086). Conditions: primary human HUVEC with PBMC; actives raise or lower the signal. The procedure, abridged: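 Human umbilical vein endothelial cells co-cultured with peripheral blood mononuclear cells under LPS stimulation were exposed to test chemical for 24 h. VCAM-1 levels were then measured by ELISA, with bidirectional curve fitting relative to DMSO as negative control and baseline.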

Read-out in another experiment: CD38, CD38 (gene 952)
Briefly: BSK_SAg_CD38: BioMAP Diversity Plus: SAg Assay for CD38 Biomarker Activity (AID 2283087). Conditions: primary human HUVEC with PBMC; actives raise or lower the signal. Summed up:
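Fluorescence ELISA of cell-surface CD38 served as the read-out, with either increase or decrease fitted against DMSO controls. Cells were a human umbilical vein endothelium plus PBMC co-culture under SEB/TSST-1 stimulation, measured 24 h after dosing.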

Read-out in experiment [11]: CD40, CD40 (gene 958)
Briefly: BSK_SAg_CD40: BioMAP Diversity Plus: SAg Assay for CD40 Biomarker Activity (AID 2283088). Conditions: primary human HUVEC with PBMC; actives raise or lower the signal. The procedure, abridged: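 HUVEC/PBMC co-culture, 24 h post-dose; CD40 by ELISA, fluorescence intensity; bidirectional fit vs DMSO negative control.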

Read-out in a further experiment: CD69, CD69 (gene 969)
Briefly: BSK_SAg_CD69: BioMAP Diversity Plus: SAg Assay for CD69 Biomarker Activity (AID 2283089).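 On AC50: cell surface CD69 protein quantified by ELISA with fluorescence detection.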 Particulars: primary human HUVEC with PBMC; actives raise or lower the signal. Summed up: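 ELISA, fluorescence read-out: CD69 on human umbilical vein endothelial cell + PBMC co-culture, 24 h post-dosing. Gain or loss of signal fitted bidirectionally against DMSO baseline.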

Read-out in experiment [12]: Monocyte Chemoattractant Protein-1 (MCP1), CCL2 (gene 6347)
Briefly: BSK_SAg_MCP1: BioMAP Diversity Plus: SAg Assay for Monocyte Chemoattractant Protein-1 (MCP1) Biomarker Activity (AID 2283090). Particulars: primary human HUVEC with PBMC; actives raise or lower the signal. Summed up:
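MCP-1 levels in the endothelial–PBMC SAg co-culture were quantified by ELISA at 24 h post-dosing; both increases and decreases versus DMSO scored. Cytotoxicity monitored by SRB total protein in parallel cultures.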

Read-out in experiment [13]: Monokine induced gamma interferon (MIG), CXCL9 (gene 4283)
Description: BSK_SAg_MIG: BioMAP Diversity Plus: SAg Assay for Monokine induced gamma interferon (MIG) Biomarker Activity (AID 2283092). Conditions: primary human HUVEC with PBMC; actives raise or lower the signal. The procedure, abridged: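 ELISA readout of MIG/CXCL9; primary human umbilical vein endothelial cells co-cultured with peripheral blood mononuclear cells; 24 h post-dose; gain/loss fit vs DMSO baseline.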

Experiment [14] can be described thus: BSK_SAg_PBMCCytotoxicity: PBMC Cytotoxicity Assessment in the BioMAP Diversity Plus: SAg Assay (AID 2283093).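 Further: PBMC viability measured as Alamar Blue reduction fluorescence at 546/580 nm; fitted both ways against DMSO so a hit may be loss or gain of signal.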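 On AC50: PBMC superantigen activated with SEB plus TSST-1 one hour after compound addition.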 Conditions: primary human HUVEC with PBMC. Summed up:
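Compound added to 75,000 PBMC/well for 1 h; SEB and TSST-1 then added at 20 ng/mL final each; 90 h incubation; Alamar Blue 6 h; read 546/580 nm ex/em. Activity fitted bidirectionally relative to DMSO baseline.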

Read-out in experiment [15]: Interleukin-8 (IL8), CXCL8 (gene 3576)
Description: BSK_SAg_IL8: BioMAP Diversity Plus: SAg Assay for Interleukin-8 (IL8) Biomarker Activity (AID 2283094). Conditions: primary human HUVEC with PBMC; actives raise or lower the signal. Summed up: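 Human umbilical vein endothelial cells co-cultured with peripheral blood mononuclear cells; IL-8 measured by ELISA 24 h after chemical dosing. Bidirectional concentration-response fitting used DMSO as negative control and activity baseline.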

Experiment [16] in a line: BSK_SAg_Proliferation: Cell Proliferation Assessment in the BioMAP Diversity Plus: SAg Assay (AID 2283095).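 Further: relative cell number as total protein by SRB absorbance in sub-confluent culture.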 Particulars: primary human HUVEC with PBMC. The procedure, abridged:
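Human umbilical vein endothelial cells co-cultured with peripheral blood mononuclear cells; total protein measured by sulforhodamine B staining (0.1% SRB after 10% TCA fixation), absorbance at 560 nm, at 96 h. Bidirectional fit against DMSO baseline.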

Experiment [17] is described as follows: BSK_SAg_SRB: Viability Assessment in the BioMAP Diversity Plus: SAg Assay (AID 2283096).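 Further: cells read one day after compound addition; hits may be either gain or loss of signal compared with DMSO.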 Particulars: primary human HUVEC with PBMC. The procedure, abridged:
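Total protein by sulforhodamine B staining, 24 h after dosing, in HUVEC–PBMC co-culture; DMSO-referenced bidirectional fitting.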

Experiment [18] in a line: CCTE_Harrill_HTTr_Viability_MCF7: CCTE's 6-hour Cell Viability Assessment for the High-Throughput Transcriptomics (HTTr) Platform, in MCF-7 cells cultured in DMEM + 10% fetal bovine serum, Harrill Lab (AID 2284010). Summed up: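 Membrane integrity was scored by high-content imaging of propidium iodide dye exclusion after a 6 h exposure across an eight-point dilution series. Data were fitted bidirectionally relative to DMSO as negative control and baseline.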

Sequence of Tumor necrosis factor (Homo sapiens) (P01375 whole entry, looked up): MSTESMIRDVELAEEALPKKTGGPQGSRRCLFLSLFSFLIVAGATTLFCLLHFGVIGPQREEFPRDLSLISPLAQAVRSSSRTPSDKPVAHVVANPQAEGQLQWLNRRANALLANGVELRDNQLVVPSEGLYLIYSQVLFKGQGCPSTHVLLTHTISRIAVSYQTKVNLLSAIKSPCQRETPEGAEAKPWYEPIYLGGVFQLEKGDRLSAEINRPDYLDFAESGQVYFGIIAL
Sequence of E-selectin (Homo sapiens) (P16581 whole entry, looked up): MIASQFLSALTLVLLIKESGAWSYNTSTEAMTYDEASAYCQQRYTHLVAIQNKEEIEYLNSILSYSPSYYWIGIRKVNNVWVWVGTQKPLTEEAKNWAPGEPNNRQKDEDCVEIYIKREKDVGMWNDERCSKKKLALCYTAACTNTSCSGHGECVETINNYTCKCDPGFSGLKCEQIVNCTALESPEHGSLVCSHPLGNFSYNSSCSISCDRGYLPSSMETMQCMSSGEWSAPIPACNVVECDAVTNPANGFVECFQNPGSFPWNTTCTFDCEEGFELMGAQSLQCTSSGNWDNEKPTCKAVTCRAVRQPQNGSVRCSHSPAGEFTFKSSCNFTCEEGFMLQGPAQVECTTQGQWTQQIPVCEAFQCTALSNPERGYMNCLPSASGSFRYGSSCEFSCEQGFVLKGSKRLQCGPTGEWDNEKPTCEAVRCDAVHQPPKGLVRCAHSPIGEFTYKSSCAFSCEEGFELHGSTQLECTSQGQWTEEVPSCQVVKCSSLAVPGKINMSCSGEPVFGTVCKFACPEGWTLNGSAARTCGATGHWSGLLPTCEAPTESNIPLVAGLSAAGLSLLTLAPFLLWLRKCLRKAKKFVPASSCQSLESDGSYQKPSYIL

`CC(C)CCCCCCCOC(=O)c1ccccc1C(=O)OCCCCCCCC(C)C`: the outcome in experiment [1] is “inactive”; in experiment [2] it was “inactive”; with CD40, CD40 (gene 958) [3] it was “inactive”; in [4], “inactive”; in experiment [5], “inactive”; in [6], “inactive”. Also, the outcome is “inactive” in [7]; “inactive” in [8]; “inactive” in experiment [9]; “inactive” in [10]; “inactive” with CD38, CD38 (gene 952); “inactive” in the experiment with CD40, CD40 (gene 958) [11]. The outcome was “inactive” in the experiment with CD69, CD69 (gene 969); “inactive” in [12]; “inactive” in [13]; “inactive” in [14]; “inactive” in experiment [15]; “inactive” in [16]. Also, the result in [17] and in [18] was inactive.
`CC(=O)/C=C/c1ccccc1`: the AC50 in [1] was 3.97 µM (active); in the experiment with CD40, CD40 (gene 958) [3], 20 µM (active); in [4], 31.1 µM (active); in experiment [5] it was 20 µM (active); in experiment [7], 16.9 µM (active); in experiment [10], 20 µM (active). Further, the AC50 in experiment [16] was 13 µM (active). Further, the outcome in [2] is “inactive”; in experiment [6] it was “inactive”; in [8], “inactive”; in experiment [9] it was “inactive”; in the experiment with CD38, CD38 (gene 952), “inactive”; with CD40, CD40 (gene 958) [11] it was “inactive”. For the same compound, the outcome in the experiment with CD69, CD69 (gene 969) was “inactive”; in experiment [12] it was “inactive”; in [13], “inactive”; in [14], “inactive”; in experiment [15], “inactive”; in [17] it was “inactive”.
For `C[C@]12CC[C@H]3[C@@H](CC[C@@]45O[C@@H]4C(O)=C(C#N)C[C@]35C)[C@@H]1CC[C@@H]2O`, the outcome in experiment [18] was inactive.
For the compound `O=C1C(Cl)=C(Cl)C(=O)C(Cl)=C1Cl`, the outcome in experiment [2] and in experiment [18] was inactive. Also, the AC50 is 15.1 µM (active) in the experiment with CD40, CD40 (gene 958) [3]; 30.2 µM (active) in experiment [4]; 29 µM (active) in [5]; 32.2 µM (active) in experiment [6]; 25.2 µM (active) in experiment [7]; 30.1 µM (active) in experiment [8]. Further, the AC50 in experiment [9] is 30.9 µM (active); in experiment [10], 16.2 µM (active); with CD38, CD38 (gene 952), 28.5 µM (active); with CD40, CD40 (gene 958) [11], 25.3 µM (active); in the experiment with CD69, CD69 (gene 969), 27.3 µM (active); in experiment [12], 37.9 µM (active). Moreover, the AC50 in experiment [13] was 36.2 µM (active); in experiment [14] it was 15.1 µM (active); in experiment [15], 28 µM (active); in experiment [16], 7.77 µM (active); in experiment [17], 30.9 µM (active).
`O=[N+]([O-])O`: the outcome in experiment [1] is “inactive”; in experiment [2], “inactive”; in the experiment with CD40, CD40 (gene 958) [3], “inactive”; in experiment [4], “inactive”; in experiment [5], “inactive”; in experiment [6], “inactive”. In addition, the outcome in experiment [7] was “inactive”; in experiment [8] it was “inactive”; in experiment [9], “inactive”; in [10], “inactive”; in the experiment with CD38, CD38 (gene 952), “inactive”; in the experiment with CD40, CD40 (gene 958) [11], “inactive”. Besides, the outcome was “inactive” with CD69, CD69 (gene 969); “inactive” in experiment [12]; “inactive” in experiment [13]; “inactive” in experiment [14]; “inactive” in experiment [15]; “inactive” in [16]. In addition, the outcome in [17] was inactive.
With `CC(C)(Cl)Cl`, the outcome in [18] was inactive.

Values taken from PubChem BioAssay (EPA / NIEHS).
